# PubChem BioAssay AID504832 (National Center for Advancing Translational Sciences (NCATS), 2011)
# Among all 310,000 compounds or so, about 18,000 (5.8%) were called active. Where a call stands in place of a potency, no number is given. Roughly 22% stayed inconclusive and do not appear here. The call rests on the fitted dose curve; in most records, active means well fitted inhibition curve with a large enough effect; inconclusive means small, poorly fitted or top-dose-only effect, or another doubt; inactive means no such curve, though single readings can be large or run the other way. Many of the other results were omitted from the sample, so actives are more common in it than they were.
# Assay: Primary qHTS for delayed death inhibitors of the malarial parasite plastid, 48 hour incubation
# Details: P. falciparum luciferase growth in erythrocytes; series mostly up to 28.7 µM
# Outline: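 Read-out is firefly luciferase luminescence from an integrated reporter in P. falciparum, so falling signal marks reduced parasite growth. Infected erythrocytes were at 2% hematocrit and 0.1% parasitemia (final) in Albumax-supplemented RPMI 1640.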
# Potency means the concentration at half of the fitted maximal effect.
row,SMILES,Potency
1,C#Cc1ccc([C@@H]2C=C(C(=O)O)O[C@H](OCCCCO)C2)cc1,inactive
2,O=C(Nc1c2c(nn1-c1cccc(Cl)c1)CS(=O)(=O)C2)c1cccs1,inactive
3,COc1ccc(-c2cc(=O)oc3cc(OCC(=O)N[C@@H](Cc4c[nH]c5ccccc45)C(=O)O)ccc23)cc1,inactive
4,CCCCn1c(N)c(N(CCOC)C(=O)c2sc3ccccc3c2Cl)c(=O)[nH]c1=O,inactive
5,Cc1cc(=O)oc2c3c(cc(OCC(=O)N[C@H](C(=O)O)c4ccccc4)c12)OC(C)(C)CC3,inactive
6,CNS(=O)(=O)c1ccc(NC(=O)C2CC(=O)N(c3ccc(Cl)cc3)C2)cc1 (configuration not stated),inactive
7,CC(C)OC(=O)CN1C(=O)C(=O)c2ccccc21,2.62 µM (active)
8,N#Cc1ccc(Cn2cc(C(=O)c3ccco3)c3ccccc32)cc1,inactive
9,CCOCCCn1c(SCC(=O)Nc2cc(OC)ccc2OC)nc2ccccc2c1=O,5.86 µM (active)
10,O=C(Nc1ccccc1)N1CCN(C(=O)Nc2ccccc2)CC1,inactive
11,Cc1ccccc1OCC(=O)N(Cc1cccc(F)c1)C1CCS(=O)(=O)C1 (configuration not stated),inactive
12,Cc1c(C)n2c(SCC(=O)N3CCCC3)nnc2[nH]c1=O,inactive
13,CC(OC(=O)Cc1ccc(F)cc1)C(=O)N1CCc2ccccc21 (configuration not stated),inactive
14,COc1ccc(CS(=O)/C(Cl)=C(/Cl)C(=O)Nc2ccc(OC)nc2)cc1 (configuration not stated),9.28 µM (active)
15,COc1ccccc1CNS(=O)(=O)c1cc2c3c(c1)CCC(=O)N3CCC2,inactive
16,COc1cccc2[nH]c(C(=O)NCCc3ccccc3)cc12,inactive
17,COc1ccccc1CNC(=O)c1ccc(CS(=O)(=O)c2ccccc2)o1,inactive
18,Cc1cccc(NC(=O)C2CCCN(C(=O)Nc3ccc(F)cc3)C2)c1C (configuration not stated),inactive
19,CC(=O)Nc1ccc(/C=C/C(=O)c2ccccc2)cc1,inactive
20,COc1cccc(CN2CCN(Cc3ccc4cccc(F)c4n3)CC2CCO)c1 (configuration not stated),inactive
21,Cc1cc(C(=O)N2CCN(c3ccccn3)CC2)c(C)o1,inactive
22,CC(NS(=O)(=O)c1ccc(OCC(=O)N2CCCC2)cc1)c1ccccc1 (configuration not stated),inactive

row,SMILES,Potency
1,COc1ccc(Cl)cc1NC(=O)CCN1CCOCC1,inactive
2,Cc1nnnn1/C(=C\c1ccccc1)C(=O)OCC(=O)N1CC2(C)CC1CC(C)(C)C2 (configuration not stated),11.7 µM (active)
3,CCOC(=O)Cc1csc(NC(=O)CSc2ccc(Br)cc2)n1,10.4 µM (active)
4,CC(=O)NCCc1ccc(S(=O)(=O)Nc2ccc(C)c(S(=O)(=O)N3CCOCC3)c2)cc1,inactive
5,O=C(NCc1ccccc1CN1CCCC1)c1cccc(S(=O)(=O)Nc2ccc(F)cc2)c1,13.1 µM (active)
6,CCOC(=O)c1cc2c(n(-c3ccc(C)cc3)c1=O)CCCC2=O,inactive
7,COc1ccc(Oc2cn[nH]c2-c2ccc(OC)cc2O)cc1,6.57 µM (active)
8,CC(=O)Nc1ccc(NC(=O)COc2ccc(-c3ccccc3)cc2)cc1,inactive
9,COc1ccc(C(=O)NC2CCN(C(=S)Nc3ccccc3)CC2)cc1,inactive
10,C=CCOc1ccc(/C=C/C(=O)OCC(=O)NC2CCCCCC2)cc1,inactive
11,Cc1cnc(NC(=O)c2ccc(Cl)nc2)s1,inactive
12,Cc1ccc2c(C)c(C(=O)N(C)Cc3ccncn3)oc2c1C,inactive
13,Cc1csc(NC(=O)CSc2nc(=O)n(CCCN(C)C)c3c2CCC3)n1,inactive
14,COc1ccccc1N1CCN(C(=O)c2cc(-c3ccc(Cl)c(Cl)c3)on2)CC1,inactive
15,CN(C(=O)CSc1nnc(-c2ccc(C(C)(C)C)cc2)n1C)C1CCS(=O)(=O)C1 (configuration not stated),inactive
16,CCOc1ccc(-n2c(O)c(/C=N/c3ccnn3Cc3ccncc3)c3ccccc3c2=O)cc1,inactive
17,COc1ccc(CCC(C)N2CCc3ccccc3C2)cc1 (configuration not stated),inactive
18,COc1ccc(S(=O)(=O)NC(C)C(=O)NCc2ccncc2)cc1Cl (configuration not stated),inactive
19,CCCCn1c(N)c(N(CCOC)C(=O)c2oc3ccc(OC)cc3c2C)c(=O)[nH]c1=O,inactive
20,CCOC(=O)c1c(C)oc2ccc(OCC(=O)N(CC)CC)cc12,inactive
21,CCCOc1ccc(N/C=C/C(=O)C(C)(C)C)cc1,inactive
22,CC1CCC(NC(=O)CN(C)S(=O)(=O)c2ccc3c(c2)c(=O)n(C)c(=O)n3C)CC1 (configuration not stated),inactive

row,SMILES,Potency
1,CC(c1ccccc1)(c1ccccc1)c1ccncc1,16.5 µM (active)
2,COc1ccc(N2CCC(N3CCN(C)C(CCO)C3)CC2)cc1 (configuration not stated),inactive
3,COc1cc(NC(=O)CSc2ccc(-c3cccnc3)nn2)cc(OC)c1,inactive
4,COC(=O)C1=C(O)/C(=C/c2ccc(OCC(=O)Nc3ccccc3)cc2)N=C1C,inactive
5,COc1ccc(S(=O)(=O)N2CCN(C(C)C(=O)Nc3ccc(C(C)C)cc3)CC2)cc1 (configuration not stated),10.4 µM (active)
6,CC(NCC(=O)Nc1ccccc1C(=O)NC1CC1)c1ccccc1Cl (configuration not stated),9.28 µM (active)
7,CCC(C)(C)n1nnnc1C(c1ccc(OC)c(OC)c1)N1CCN(C(=O)c2ccco2)CC1 (configuration not stated),inactive
8,COc1ccccc1NC(=O)C1=C(C)Nc2nnnn2C1c1cccc(Br)c1 (configuration not stated),inactive
9,CN(Cc1cccc2ncccc12)C(=O)CC1C(=O)NCCN1Cc1ccc(F)cc1 (configuration not stated),inactive
10,CCOc1ccccc1/C=N/Nc1nc2ccccc2o1,inactive
11,COc1ccc(-c2nn(-c3ccccc3)cc2/C=N/Nc2ccccn2)cc1OC,4.65 µM (active)
12,N/C(=N\OC(=O)Cc1ccccc1[N+](=O)[O-])c1ccc(Br)cc1,inactive
13,CC(Oc1ccc(Br)cc1)C(=O)NC1CCCCCC1 (configuration not stated),inactive
14,COc1ccc(CCNC(=O)CCC(=O)NC2CCCCC2)cc1OC,inactive
15,Cc1ccc(-c2nnn(CC(=O)N(CCO)C(C(=O)NC(C)(C)C)c3ccncc3)n2)cc1 (configuration not stated),inactive
16,CN(C)c1cccc(C(=O)N2CCC(n3nccc3NC(=O)C3CCOC3)CC2)c1 (configuration not stated),inactive
17,O=C(OCC(=O)N1CCCC1=O)c1cc(S(=O)(=O)N2CCOCC2)ccc1Cl,inactive
18,Cc1ccc(S(=O)(=O)N(C)c2ccc(OCC(=O)OCC(=O)N(CC#N)c3ccccc3)cc2)cc1,inactive
19,COC(=O)c1ccc(CSc2nc3ccccc3c(=O)n2-c2cccc(OC)c2)o1,13.1 µM (active)
20,CCC(C)Sc1nc2c(c(=O)[nH]c(=O)n2C)n1CC(O)COc1cccc2ccccc12 (configuration not stated),10.4 µM (active)
21,CC1CCc2sc(C(=O)N/N=C/C3CCCCC3)cc2C1 (configuration not stated),inactive
22,Cc1cccc(-n2nc3c(c2NC(=O)c2cc4ccccc4o2)CS(=O)(=O)C3)c1,inactive

row,SMILES,Potency
1,O=C(Nc1ccc(C(=O)N2CCCCC2)cc1)c1cccc([N+](=O)[O-])c1,inactive
2,COC(=O)C[n+]1cccc2ccccc21,inactive
3,Cc1ccc(NC(=O)c2cccc(S(=O)(=O)N3CCCc4ccccc43)c2)nc1,4.15 µM (active)
4,COc1ccccc1CNS(=O)(=O)CC12CCC(CC1=O)C2(C)C (configuration not stated),inactive
5,COc1ccc(CCn2c(-c3ccco3)nc3nc4ccccc4nc32)cc1OC,inactive
6,COc1ccc(-c2c(-c3ccc(OC)cc3O)nc(C)nc2C(F)(F)F)cc1,7.38 µM (active)
7,COc1cccc(C(=O)Nc2cccnc2)c1OC,inactive
8,CCc1nc(Nc2ccc3nccnc3c2)c2oc3ccccc3c2n1,1.04 µM (active)
9,COc1cccc(OC)c1C(=O)NC(=S)Nc1ccc(N2CCOCC2)c(Cl)c1,14.7 µM (active)
10,O=C(c1cc(S(=O)(=O)N2CCOCC2)ccc1Cl)N1CCOCC1,inactive
11,COc1ccc(OC)c(NC(=O)c2ccc3c(c2)CCN3S(C)(=O)=O)c1,inactive
12,CCOC(=O)c1cnc(-n2nc(C)cc2C)nc1NNc1cc(C)nc(-c2ccccc2)n1,3.29 µM (active)
13,CC(C)(C)N(Cc1ccccc1)C(=O)c1ccncc1,inactive
14,CCc1ccc(N2CC(C(=O)N3CCCCCC3)CC2=O)cc1 (configuration not stated),inactive
15,CC(Sc1nnc(C2CC2)n1C1CC1)C(=O)Nc1ccc(C(N)=O)cc1 (configuration not stated),inactive
16,Cc1ccc(CC(=O)Nc2ccc(S(=O)(=O)N3CCOCC3)cc2)cc1C,9.28 µM (active)
17,CSCCC(NC(=O)c1ccco1)C(=O)NCCc1ccc(F)cc1 (configuration not stated),inactive
18,COc1ccc(NC(=O)CCNC(=O)Cn2ccc3ccccc3c2=O)c(OC)c1,inactive
19,N#CCCN(C(=O)COC(=O)c1ccc(S(=O)(=O)N2CCCCCC2)cc1)c1ccccc1,inactive
20,CCOC(=O)N1CCN(Cc2nc(N)nc(Nc3ccc(C)cc3)n2)CC1,inactive
21,COc1cccc(-c2nc(CS(=O)CC(=O)NCc3ccc(F)cc3)c(C)o2)c1 (configuration not stated),inactive
22,CC(=O)O[C@H]1CC[C@@]2(C)[C@@H](CC[C@@H]3[C@@H]2CC[C@]2(C)[C@@H](C(C)(C)O)C[C@@H]32)C1,inactive

row,SMILES,Potency
1,O=C(CCC1CCCC1)N=C1SC2CS(=O)(=O)CC2N1Cc1ccccc1 (configuration not stated),inactive
2,O=C(Nc1ccccc1C(=O)NCCCn1ccnc1)c1ccc(Cl)cc1Cl,9.28 µM (active)
3,O=C1c2oc3ccc(Br)cc3c(=O)c2C(c2cccc(F)c2)N1CCO (configuration not stated),inactive
4,O=C(Cc1ccc(Cl)cc1)NC(=S)Nc1ccccc1O,inactive
5,S=C(c1ccccc1)N1CCCC1,inactive
6,CN1CCN(S(=O)(=O)c2ccc(N3CCN(c4ccccc4O)CC3)c([N+](=O)[O-])c2)CC1,11.7 µM (active)
7,CCCC(=O)Nc1nnc(-c2ccccc2)o1,inactive
8,Cc1sc(NC(=O)C2=COCCO2)c(C#N)c1C,inactive
9,O=C(CN1CCCCC1)NC(=O)Nc1ccccc1F,inactive
10,CCCCn1c(N)c(N(CCC(C)C)C(=O)c2ccc([N+](=O)[O-])o2)c(=O)[nH]c1=O,inactive
11,Cc1nc2c(c(=O)n1Cc1ccco1)c1nc3ccccc3nc1n2Cc1ccccc1,9.28 µM (active)
12,Cc1ccc(NC(=O)CCCNC(=O)c2ccc(Cl)cc2)cc1S(=O)(=O)N1CCCCC1,inactive
13,Cc1nn(-c2ccccc2)c(C)c1NC(=O)COC(=O)Cc1ccccc1,inactive
14,O=C(Nc1ccnc(-c2ccncc2)n1)c1cccs1,11.7 µM (active)
15,COC(CNC(=O)c1ccc2c(c1)ncn2-c1cc(C)cc(C)c1)OC,inactive
16,CCNC(=O)N1CCCC(C(=O)c2ccc(-c3ccccc3)cc2)C1 (configuration not stated),inactive
17,COc1ccc(CNC(=O)CN2C(=O)NC3(CCCc4sccc43)C2=O)cc1 (configuration not stated),inactive
18,COc1ccc(NC(=O)N2CCC(Cc3ccccc3)CC2)cc1,inactive
19,CCCC(=O)N(CCN1CCOCC1)c1nc2ccc(OCC)cc2s1,inactive
